Compounds without any hit were thinned out: in the full panel of roughly 83,000, 20% have a hit.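 In brief: 96-well plates, 48 h treatment, single concentration, percent growth endpoint.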 Unmarked numbers belong to inactive results. Active and inactive are the calls of the source. Rule for the calls: active = growth percent below 10; inactive = the rest.
Tested on: HL-60(TB) leukemia
Experiment: NCI-60 one-dose screen, 48 h (100 = growth as untreated, 0 = no growth, -100 = all killed)
Details: 10 µM unless noted

`CC(=O)Nc1ccc(S(=O)(=O)N2C(=O)CCC2C(=O)Nc2ccc(Br)cc2)cc1` (stereo not drawn) was tested, and the growth was 15.5%.

`Nc1nc2ccccc2c2c(=O)c3cc(F)ccc3sc12` showed a growth of 99.4%.

`O=C(/C=C/c1ccc(Cl)cc1)c1ccc(Cl)cc1` gave a growth of 69.2%.

With `O=C(NCc1ccccc1)C(Cl)Cl` the growth was 95.9%.

`O=C1/C(=N\c2cc(=O)[nH]n2S(=O)(=O)c2ccccc2)Nc2ccccc21` gave a growth of 102%.

For `COc1ccc(-c2cn(-c3cccc(C(=O)/C=C/c4cc(OC)c(OC)c(OC)c4)c3)c(=O)[nH]2)cc1`, the growth was 5.72% (active).

In the case of `COc1ccc(/C=C2\SC(=O)N(Cc3cc(=O)oc4ccc(OC)cc34)C2=O)cc1`, the growth is reported as 90.9%.

With `Cc1ccc(C(O)C2CC2)cc1` (stereo not drawn) the growth was 99.3%.

`CC(=S)Nc1ccccc1` gave a growth of 103%.

`S=C1NC2(c3ccccc3)CCC(=S)N2c2ccccc21` (stereo not drawn) gave a growth of 104%.

In the case of `COc1cc(C(=O)OCCCCCCCCCCC[P+](c2ccccc2)(c2ccccc2)c2ccccc2)ccc1O`, the growth is reported as -56% (active).

`CC(=O)c1cc2c(N)c(C(=O)Nc3ccccn3)sc2nc1C` gave a growth of 83.3%.

`CN1C(=O)C(C2=NN(C=O)C(c3ccc(F)cc3)C2)C(=O)N(C)C1=O` (stereo not drawn) was tested, and the growth was 105%.

In the case of `CC1=NN2C(=NC3=C(CCC/C3=C\c3ccc(Cl)cc3)C2c2ccc(Cl)cc2)S1` (stereo not drawn), the growth is reported as 63.2%.

`NC1=Nc2cc(OCCCN3Cc4ccccc4C3)c(OCC3CC3)cc2C12CCCC2` was tested, and the growth was 62.5%.

For `c1csc(-c2ccc(CNc3c4ccccc4nc4ccccc34)cc2)c1`, the growth was -56.7% (active).

Work on `CCN(CC)CCNc1ccc([N+](=O)[O-])c2sc3cc(Cl)ccc3c(=O)c12` yielded a growth of 54.7%.

With `COc1cc2cc3c(=O)n4c(cc5cc(OC)ncc54)c(=O)n3c2cn1` the growth was 89.3%.

`Cc1cc(C)c(NC(=O)c2sc3nc4c(cc3c2N)CN(Cc2ccccc2)CC4)c(C)c1` was tested, and the growth was -10.3% (active).

Compound `C#CCOc1ccc2ncnc(NCc3cccc(NC(=O)CCl)c3)c2c1` has a growth of 19.5% [8.25 µM].

In the case of `CC(C)=C[C@@H]1c2c(c3ccccc3n(C)c2=O)O[C@H]2c3c(c4ccccc4n(C)c3=O)OC(C)(C)[C@@H]12`, the growth is reported as 20.4%.

`COc1cc(CSc2nc3ccc(C)cc3c(=O)n2-c2ccccc2)cc(OC)c1OC` was tested, and the growth was 12.2%.

Work on `COc1cccc(N2CCN(c3ncnc4cc[nH]c34)CC2)c1` yielded a growth of 71.3%.

Compound `COc1ncc(-c2ccc3ncnc(Nc4cccc(Cl)c4)c3c2)cc1NS(=O)(=O)C1CC1` has a growth of 36.7%.

In the case of `CCn1c2ccc(N(C)C)cc2c2cc(N(C)C)ccc21`, the growth is reported as 66.1%.

Compound `COc1ccc(C2=C/C(=C\c3ccc(Cl)cc3)C(=O)N2/N=C/c2ccc(Cl)cc2)cc1` has a growth of 102%.

In the case of `O=C(Nc1cccc(Cn2c(=O)[nH]c3ccc(Oc4ncccn4)cc3c2=O)c1)c1cccc(Cl)c1`, the growth is reported as 54.1%.

`C/C1=C\CC[C@@]2(C)O[C@H]2[C@H]2OC(=O)C(CN3CCN(CC4C(=O)O[C@H]5[C@H]4CC/C(C)=C/CC[C@@]4(C)O[C@@H]54)CC3)[C@@H]2CC1` (stereo partly drawn) was tested, and the growth was 98.7%.

In the case of `C=CCN(CC=C)C(=O)[C@H](CC)[C@@H]1CC[C@@H](C)[C@@H]([C@H](C)[C@@H](O)[C@@H](C)C(=O)[C@H](CC)C2O[C@]3(C=CC(=O)[C@]4(CC[C@@](C)([C@H]5CC[C@](O)(CC)[C@H](C)O5)O4)O3)[C@H](C)C[C@@H]2C)O1` (stereo partly drawn), the growth is reported as -25.2% (active).

For `C=C1C(=O)O[C@H]2[C@H]1CC/C(CNC(=O)c1cc3cc(OC)ccc3[nH]1)=C\CC[C@@]1(C)O[C@@H]21`, the growth was -21.3% (active).

`CCOC(=O)C1=C(Nc2ccc(Br)cc2)C(=O)N(CC)C1` was tested, and the growth was 104%.

With `O=S(=O)(NCCNc1nccc(-c2c(-c3ccc(F)c(O)c3)nc3sccn23)n1)c1ccc(Cl)cc1` the growth was -26.9% (active).

Work on `COc1cccc(/C=C\C(=O)c2ccccc2)c1` yielded a growth of 43.9%.

`O=C1c2ccccc2CCC1(Br)Br` was tested, and the growth was -31.3% (active).

`O=C(Nc1sc2c(c1C(=O)O)CCCC2)c1cccc(C(F)(F)F)c1` gave a growth of 92.9%.

With `COc1ccc2cc1Oc1ccc(cc1)C[C@H]1c3c(cc4c(c3Oc3cc5c(cc3OC)CCN(C)[C@@H]5C2)OCO4)CCN1C` the growth was 36.3%.

With `CCN1C(=O)N(c2ccccc2)C2NC(=S)N(/N=C/C=C/c3ccccc3)C21` (stereo not drawn) the growth was -26.4% (active).

For `Cc1ccc(-c2nc(N3CCCNCC3)c3oc(-c4ccccc4)nc3n2)cc1`, the growth was -69.7% (active).

In the case of `COc1ccc(-c2nn(-c3cccc(NC(=O)Nc4ccc(Cl)c(C(F)(F)F)c4)c3)cc2-c2ccncc2)cc1Cl`, the growth is reported as -11.3% (active).

For `CCOC(=O)/C(=C/c1c(-c2ccccc2)[nH]c2ccccc12)C(=O)c1ccc(Cl)cc1`, the growth was -10.6% (active).

With `CCC(C)CC(C)C(=O)c1c(O)ccn(O)c1=O` (stereo not drawn) the growth was -0.418% (active).

`CC(CCC(=O)O)[C@H]1CCC2C3C(=O)C[C@@H]4CC(=O)CC[C@]4(C)C3CC(=O)[C@@]21C` (stereo partly drawn) showed a growth of 106%.

For `C=CCC(CCC(CC=C)C(=O)OCC)C(=O)OCC` (stereo not drawn), the growth was 99.8%.

From PubChem BioAssay (NCI)
